Experimental data from PubChem BioAssay (NCATS).
Results filed as inconclusive are left out. Where a call stands in place of a potency, no number is given. Values without a mark were called inactive. Activity calls are given as the source filed them. Unless noted, calls come from the whole dose curve; as a rule, active = well fitted curve in the direction sought with a large enough effect; inconclusive = small, poorly fitted or top-dose-only effect, or another doubt; inactive = no such curve, though single readings can be large; an effect the other way counts as inactive or inconclusive.

Columns and labels:
[1] = molecular target: Voltage-gated inwardly rectifying potassium channel KCNH2 (Homo sapiens) (UniProt Q12809); assay: qHTS Assay for Small Molecule Inhibitors of the Human hERG Channel Activity (AID 588834);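 note: lower thallium flux fluorescence means stronger hERG block; nearly all actives have a fitted effect of over 50% in size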
Summary of the method: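 hERG-BacMam U2OS, 2000 cells/well; 0.7X FluxOR loading 1 hr RT dark; cpd ~10 min 37 °C; stim buffer; FDSS fluorescence 2 min @ 1 s; AC50 Hill fit.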

[2] = molecular target: Luciferin 4-monooxygenase (Photinus pyralis) (UniProt P08659); assay: Biochemical firefly luciferase enzyme assay for NPC (AID 624030); note: nearly all actives have a fitted effect of over 70% in size
Summary of the method: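 Direct inhibition of firefly luciferase enzyme (10 nM final, 50 mM Tris Acetate) assessed by luminescence within 5 minutes. Percent activity scaled between DMSO and PTC124 positive control, with concentration-effect curves classified by fit quality and response.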

[3] = S16 Schwann cell PMP22 intronic element firefly luciferase assay (AID 624032); note: nearly all actives have a fitted effect of over 30% in size
Summary of the method: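 Luciferase reporter of PMP22 intronic-element expression in stably transfected S16 rat Schwann cells, read by ONE-Glo luminescence after 24 h compound exposure at 37 C. Activity scaled between DMSO (0%) and positive-control PTC124; concentration-effect curves quality-classified.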

[4] = S16 Schwann cell PMP22 intronic element beta-lactamase assay (AID 624044; calls by dose curve; note: nearly all actives have a fitted effect of over 15% in size); settings: S16 rat Schwann cells, PMP22 element beta-lactamase FRET, 24 h; ratio activity, negative = inhibition: at 38.3 µM (top of the series) unless noted
Summary of the method: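 Rat S16 Schwann cells with beta-Lac driven by a PMP22 intronic element, compound-treated 24 h at 37 °C. LiveBLAzer FRET B/G read: 460 nm normalized to potassium clavulanate vs DMSO; 535 nm FRET as viability; concentration-effect curves classified.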

[5] = S16 Schwann cell viability assay (CellTiter-Glo assay) (AID 624031); note: nearly all actives have a fitted effect of over 70% in size
Summary of the method: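 Rat S16 Schwann cells without reporter constructs received compound or DMSO for 24 h at 37 °C under 5% CO2. Cellular ATP was then quantified by CellTiter-Glo luminescence, with vehicle wells defined as 0% activity and cell-free wells as reference.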
Potency is the fitted concentration of half-maximal effect.

Sequence of Voltage-gated inwardly rectifying potassium channel KCNH2 (Homo sapiens) (Q12809 whole entry, looked up): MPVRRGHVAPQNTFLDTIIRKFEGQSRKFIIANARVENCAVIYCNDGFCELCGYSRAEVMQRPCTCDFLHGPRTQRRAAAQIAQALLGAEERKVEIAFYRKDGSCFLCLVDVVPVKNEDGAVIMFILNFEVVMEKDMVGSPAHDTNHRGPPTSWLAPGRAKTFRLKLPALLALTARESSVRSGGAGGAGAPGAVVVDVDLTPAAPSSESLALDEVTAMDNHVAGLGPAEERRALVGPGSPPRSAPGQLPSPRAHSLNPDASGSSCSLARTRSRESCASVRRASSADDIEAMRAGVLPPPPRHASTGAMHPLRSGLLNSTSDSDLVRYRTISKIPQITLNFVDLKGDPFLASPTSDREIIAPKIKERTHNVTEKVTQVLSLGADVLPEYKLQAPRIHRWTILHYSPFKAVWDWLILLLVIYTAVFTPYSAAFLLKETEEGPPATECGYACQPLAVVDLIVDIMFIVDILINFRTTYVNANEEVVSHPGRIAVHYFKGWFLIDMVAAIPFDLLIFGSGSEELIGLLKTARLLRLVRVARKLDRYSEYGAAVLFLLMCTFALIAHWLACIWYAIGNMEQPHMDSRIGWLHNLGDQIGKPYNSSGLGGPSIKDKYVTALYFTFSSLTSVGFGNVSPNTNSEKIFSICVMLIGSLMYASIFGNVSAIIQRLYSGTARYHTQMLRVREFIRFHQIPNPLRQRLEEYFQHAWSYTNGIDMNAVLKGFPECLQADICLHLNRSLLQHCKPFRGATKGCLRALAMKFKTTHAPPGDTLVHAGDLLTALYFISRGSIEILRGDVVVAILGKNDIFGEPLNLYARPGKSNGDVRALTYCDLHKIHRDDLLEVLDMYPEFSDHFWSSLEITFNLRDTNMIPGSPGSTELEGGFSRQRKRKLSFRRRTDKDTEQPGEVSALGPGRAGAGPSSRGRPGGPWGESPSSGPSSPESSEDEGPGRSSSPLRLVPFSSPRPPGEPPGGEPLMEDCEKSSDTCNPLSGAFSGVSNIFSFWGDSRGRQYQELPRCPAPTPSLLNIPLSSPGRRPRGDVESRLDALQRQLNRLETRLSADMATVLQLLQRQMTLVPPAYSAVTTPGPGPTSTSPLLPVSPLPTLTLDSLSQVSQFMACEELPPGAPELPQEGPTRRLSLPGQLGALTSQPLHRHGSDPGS
Sequence of Luciferin 4-monooxygenase (Photinus pyralis) (P08659 whole entry, looked up): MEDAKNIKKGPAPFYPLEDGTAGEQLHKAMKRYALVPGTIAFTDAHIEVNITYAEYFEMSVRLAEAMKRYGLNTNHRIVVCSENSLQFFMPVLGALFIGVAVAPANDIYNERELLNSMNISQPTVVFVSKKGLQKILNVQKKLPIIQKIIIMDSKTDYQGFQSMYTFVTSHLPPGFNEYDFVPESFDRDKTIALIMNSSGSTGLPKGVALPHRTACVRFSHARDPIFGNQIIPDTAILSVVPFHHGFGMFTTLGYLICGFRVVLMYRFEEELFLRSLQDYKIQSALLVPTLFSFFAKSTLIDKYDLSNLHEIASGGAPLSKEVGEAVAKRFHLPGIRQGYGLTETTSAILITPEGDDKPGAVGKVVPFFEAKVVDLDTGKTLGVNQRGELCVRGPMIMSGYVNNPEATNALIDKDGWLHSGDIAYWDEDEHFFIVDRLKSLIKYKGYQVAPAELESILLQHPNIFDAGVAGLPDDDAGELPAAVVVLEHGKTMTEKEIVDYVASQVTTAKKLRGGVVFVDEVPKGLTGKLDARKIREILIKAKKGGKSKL

| SMILES | Potency [1] | Potency [2] | Potency [3] | ratio activity, negative = inhibition [4] | Potency [5] | Potency [4] |
| --- | --- | --- | --- | --- | --- | --- |
| CC(=O)N=c1sc(S(N)(=O)=O)nn1C | inactive | inactive | inactive | -0.416% [at 17.1 µM] |  |  |
| c1ccc2c(c1)OCC(CN1CCCCC1)O2 (configuration not stated) | inactive | inactive | inactive | 1.83% |  |  |
| CCOc1ccc(NC(=S)Nc2ccc(OCC)cc2)cc1 | inactive | inactive |  | -1.68% | inactive |  |
| CC(C)OC(=O)Nc1ccc2nc(-c3cscn3)[nH]c2c1 | inactive | 9.07 µM (active) | inactive |  |  |  |
| CCN(CC)CCCC(C)Nc1cc(/C=C/c2ccccc2Cl)nc2cc(Cl)ccc12 (configuration not stated) | 14.1 µM (active) | inactive |  | -1.08% |  |  |
| CN(C)C(=O)CCSC(SCCC(=O)O)c1cccc(/C=C/c2ccc3ccc(Cl)cc3n2)c1 (configuration not stated) | inactive | 2.87 µM (active) | inactive | -0.229% |  |  |
| C[C@H](CCCC(C)(C)O)[C@H]1CC[C@H]2[C@@H]3CC=C4C[C@@H](O)CC[C@]4(C)[C@H]3CC[C@]12C | inactive | inactive | inactive |  |  |  |
| COc1ccc2c(c1)OC(C)(C)C(c1ccccc1)C2c1ccc(OCCN2CCCC2)cc1 (configuration not stated) | 10 µM (active) | inactive |  | -10.8% | 32.2 µM (active) |  |
| COc1cc(NCCCC(C)N)c2ncccc2c1 (configuration not stated) | inactive | inactive | 6.42 µM (active) |  |  |  |
| CN(C)c1ccc(C(=C2C=CC(=[N+](C)C)C=C2)c2c(O)c(S(=O)(=O)[O-])cc3cc(S(=O)(=O)O)ccc23)cc1 | inactive | 14.4 µM (active) | 36.1 µM (active) | 1.14% |  |  |
| CCCOC(=O)c1ccccc1O | inactive | inactive |  | 5.82% | inactive |  |
| CCN(CC)CCC(=O)N1c2ccccc2Sc2ccc(Cl)cc21 | 14.1 µM (active) | inactive | 10.2 µM (active) |  |  |  |
| CCCCCCCCCCCC(=O)N(CCO)CCO | inactive | inactive | inactive | 0% |  |  |
| Cc1ncc(C[n+]2csc(CCOP(=O)(O)O)c2C)c(N)n1 | inactive | inactive |  | -8.96% | inactive |  |
| COc1ccc(-c2noc(CC(=O)O)c2-c2ccc(OC)cc2)cc1 | inactive | inactive |  | -1.01% | inactive |  |
| Cn1cc(NC(=O)c2cc(NC(=O)c3cc(NC=O)cn3C)cn2C)cc1C(=O)NCCC(=N)N | inactive | inactive |  | 5.48% | inactive |  |
| c1ccc2c(c1)Sc1ccccc1N2CCN1CCCC1 | 15.8 µM (active) | inactive |  | -1.68% |  |  |
| O=C(/C=C/c1cccc(F)c1)NC1CC1 | inactive | inactive | inactive | 2.97% |  |  |
| F[Si-2](F)(F)(F)(F)F | inactive | inactive |  | 7.11% | inactive |  |
| CCCCCc1ccc(C)cc1O | inactive | inactive | inactive | 4.39% |  |  |
| Cc1cc(C)c(NC(=O)C[C@H](CC(=O)O)c2cccc3ccccc23)c(C(=O)N2CCC3(CCCC3)CC2)c1 | inactive | inactive | inactive |  |  |  |
| CN1CCCC(CN2c3ccccc3Sc3ccccc32)C1 (configuration not stated) | 12.6 µM (active) | inactive | inactive |  |  |  |
| O=C(O)CCCC/C=C(\c1ccccc1)c1cccnc1 | inactive |  | inactive | -4.66% | inactive |  |
| Cc1cccc(Nc2ncccc2C(=O)O)c1C | inactive |  | inactive | 6.34% | inactive |  |
| CN(C)C=Nc1c(I)cc(I)c(CCC(=O)O)c1I | inactive |  | inactive | 2.26% | inactive |  |

| SMILES | Potency [1] | Potency [2] | Potency [3] | ratio activity, negative = inhibition [4] | Potency [5] | Potency [4] |
| --- | --- | --- | --- | --- | --- | --- |
| CCC(O)c1ccccc1 (configuration not stated) | inactive |  | inactive |  | inactive |  |
| CCCC(=O)O | inactive |  | inactive |  | inactive |  |
| O=C(CCCCCCCCCCCCC1CCCC1)Nc1ccc(S(=O)(=O)c2ccc(NC(=O)CCCCCCCCCCCCC3CCCC3)cc2)cc1 | inactive |  | inactive | 4.78% | inactive |  |
| O=C1CCC(=O)N1CO | inactive |  | inactive |  | inactive |  |
| OCC1(CO)COC(C(Cl)(Cl)Cl)OC1 | inactive |  | inactive |  | inactive |  |
| Cc1c(Cl)cccc1Nc1ncccc1C(=O)O | inactive |  | inactive | -7.17% | inactive |  |
| O=P(O)(O)OP(=O)(O)OP(=O)(O)O | inactive |  | inactive | -5.37% | inactive |  |
| CC(=O)NCCCS(=O)(=O)O | inactive |  |  |  | inactive |  |
| C[C@H](N)C(=O)N[C@@H](C)P(=O)(O)O | inactive |  | inactive | 4.18% | inactive |  |
| O=C(c1cc2ccccc2o1)N1CCN(Cc2ccccc2)CC1 | inactive |  | inactive | 2.34% | inactive |  |
| Oc1ccc(Cl)c2c1CCC2 | inactive | inactive |  | -4.38% |  |  |
| COc1ccc2nc(NC(=O)Nc3ccccc3)sc2c1 | inactive |  | inactive | -14.6% | inactive |  |
| O=C1c2ccccc2C(=O)C1c1ccc(Cl)cc1 | inactive |  | inactive | -9.28% | inactive |  |
| CSCCC(N)C(=O)O (configuration not stated) | inactive |  | inactive | 5.55% | inactive |  |
| NCC[C@H](O)C(=O)N[C@@H]1C[C@H](N)[C@@H](O[C@H]2O[C@H](CN)CC[C@H]2N)[C@H](O)[C@H]1O[C@H]1O[C@H](CO)[C@@H](O)[C@H](N)[C@H]1O | inactive |  | inactive |  | inactive |  |
| C[N+]1(C)[C@@H]2CC(OC(=O)C(O)(c3cccs3)c3cccs3)C[C@H]1[C@@H]1O[C@@H]12 (some centres not stated) | inactive |  | inactive | -1.55% | inactive |  |
| O=S(=O)(O)CC(S)CS (configuration not stated) | inactive |  |  |  | inactive |  |
| O=C1NCCN1c1ncc([N+](=O)[O-])s1 | inactive |  | inactive | 1.39% [at 17.1 µM] | inactive |  |
| CCC(Cc1c(I)cc(I)c(O)c1I)C(=O)O (configuration not stated) | inactive |  | inactive | 3.55% | inactive |  |
| O=C(O)C1=C(CSc2nnnn2CS(=O)(=O)O)CS[C@@H]2[C@H](NC(=O)[C@H](O)c3ccccc3)C(=O)N12 | inactive |  | inactive |  | inactive |  |
| Cc1ncc(C[n+]2csc(CCO)c2C)c(N)n1 | inactive |  |  |  | inactive |  |
| CCOC(=O)Cc1ccc(-c2ccccc2)cc1 | inactive |  | inactive | 4.96% | inactive |  |
| CC(C)NCC(O)COc1ccccc1-n1cccc1 (configuration not stated) | 14.1 µM (active) |  | inactive | -5.07% | inactive |  |
| N=C(N)c1ccc(/C=C/c2ccc(C(=N)N)cc2O)cc1 | inactive |  |  |  | inactive |  |
| CC(=O)Oc1cccc2c1C(=O)c1c(OC(C)=O)cc(C(=O)O)cc1C2=O | inactive |  | inactive | 0.316% | inactive |  |

| SMILES | Potency [1] | Potency [2] | Potency [3] | ratio activity, negative = inhibition [4] | Potency [5] | Potency [4] |
| --- | --- | --- | --- | --- | --- | --- |
| O=C(OCc1ccccc1)c1cccnc1 | inactive |  |  |  | inactive |  |
| C[C@@](Cc1ccc(O)c(O)c1)(NN)C(=O)O | inactive |  |  |  | inactive |  |
| c1ccc(-n2cnnn2)cc1 | inactive |  | inactive |  | inactive |  |
| CCC(C)[C@@H](N)C(=O)O (some centres not stated) | inactive |  | inactive | 8.55% | inactive |  |
| CC(C)(C)c1ccc2c(S(=O)(=O)O)c(C(C)(C)C)ccc2c1 | inactive |  | inactive | -0.38% | inactive |  |
| CCN(CC)CCOc1ccccc1OC | inactive |  | inactive | -7.82% | inactive |  |
| CC(CCc1ccc(O)cc1)NCC(O)c1ccc(O)cc1 (configuration not stated) | 1.78 µM (active) |  | 2.03 µM (active) | -5.84% | inactive |  |
| CC(=O)Nc1c(I)c(C(=O)O)c(I)c(N(C)C(C)=O)c1I | inactive |  | inactive | 11.6% | inactive |  |
| C=CC(=O)O | inactive |  | inactive | -7.38% | inactive |  |
| CC(=O)[O][Al][O]C(C)=O | inactive |  | inactive | 0.413% | inactive |  |
| CN1C(C(=O)Nc2ccccn2)C(=O)c2sc(Cl)cc2S1(=O)=O (configuration not stated) | inactive |  |  | 6.16% | inactive |  |
| NC(=S)N=Nc1ccc(NN=C(N)N)cc1 |  | 11.4 µM (active) | inactive | -3.68% | 10.2 µM (active) |  |
| Cc1ccccn1 |  | inactive | inactive | -0.827% | inactive |  |
| CCN(CC)CCC(=O)N1c2ccccc2Sc2ccc(C(F)(F)F)cc21 |  | inactive | 14.4 µM (active) | -1.58% | inactive |  |
| O=P(O)(O)OP(=O)(O)O |  | inactive | 1.81 µM (active) |  | inactive |  |
| CCCCCCCCCCCCCCCCOCCOCCOCCOCCOCCOCCOCCOCCOCCOCCOCCOCCOCCOCCOCCOCCOCCOCCOCCOCCO |  | inactive | 22.8 µM (active) |  | 28.7 µM (active) | 19.9 µM (active) |
| COc1ccc(/C=C/C(=O)OCCC(C)C)cc1 |  | 11.4 µM (active) | inactive |  | inactive |  |
| CN(C)CCC=C1c2ccccc2C(C)(C)c2ccccc21 |  | inactive | inactive | -0.444% |  |  |
| CC(C)(CO)[C@@H](O)C(=O)NCCC(=O)NCCSSCCNC(=O)CCNC(=O)[C@H](O)C(C)(C)CO |  | inactive | inactive | 2.37% | inactive |  |
| O=C(OC1C[C@@H]2CC3C[C@H](C1)N2CC3=O)c1c[nH]c2ccccc12 (some centres not stated) |  | inactive | inactive | -0.0634% | inactive |  |
| CN(C)CCCSc1ccccc1NC(=O)/C=C/c1ccccc1 |  |  | inactive |  | inactive |  |
| C[C@]12CCC(=O)C[C@@H]1CC[C@@H]1[C@@H]2CC[C@]2(C)C=CC[C@@H]12 |  | inactive | inactive | 4.94% | inactive |  |
| O=C1c2ccccc2C(=O)c2c1ccc(O)c2O |  |  | inactive | 0.767% |  |  |
| CC(C)=CCC/C(C)=C/C=C/C(C)=C/C=C/C(C)=C/C=C/C=C(C)/C=C/C=C(C)/C=C/C=C(\C)CCC=C(C)C |  |  | inactive |  | inactive |  |
| Cc1cc2nc3c(=O)[nH]c(=O)nc-3n(C[C@H](O)[C@H](O)[C@H](O)COP(=O)(O)OP(=O)(O)OC[C@H]3O[C@@H](n4cnc5c(N)ncnc54)[C@H](O)[C@@H]3O)c2cc1C |  | inactive | inactive | -42.7% | inactive |  |
